Measured values taken from PubChem BioAssay.
Active and inactive are the calls of the source.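 How the source made its calls, unless noted: active means visually confirmed hit in the image check and inhibition above 20%; inconclusive means visually confirmed hit but inhibition not above 20%; inactive means no visual hit in the image check.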

Experiments:
[1] = inhibitors of TNFa-induced NFkB p65 translocation, primary screen, imaging, HUVEC, MLSMR starter and 10KST1 sets (AID 438;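 active means inhibition above 20% together with a positive visual image hit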;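 further: compound added about 3h40 before a 20 min TNFalpha stimulation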;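 on inhibition: signal is the nuclear over cytoplasmic p65 intensity ratio per well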); settings: HUVEC TNFa-induced p65 nuclear translocation; cell count: measured here: nuclei count (cytotoxicity indicator), at 2.08 µM; inhibition: at 2 µM, stronger effect = higher value, 0% TNFa-plus-vehicle, 100% no-TNFa wells
[2] = reduction of polyQ htt aggregates in cells – imaging, exon1htt(103Q)mCFP cells, high-content imaging, primary screen (AID 483;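 active means visual image review flags a hit and inhibition of aggregation exceeds 20%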;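 further: compound exposure lasted 3 days before fixation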;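 on nuclei count: percent of the per-plate median nuclei count of sample wells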); settings: exon1htt(103Q)mCFP cell line, aggregate imaging, at 2 µM; inhibition of aggregation: stronger effect = higher value; nuclei count: measured here: cell count, toxicity
[3] = endothelial E-selectin expression blockers – imaging, HUVEC, immunofluorescence, MLSMR starter and 10KST1 sets, primary screen (AID 487); settings: HUVEC TNFalpha-induced E-selectin immunofluorescence imaging, at 2 µM; inhibition: stronger effect = higher value; nuclei count: measured here: cell number, toxicity;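 on inhibition: signal is fraction of cell area covered by stained E-selectin grains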;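 on nuclei count: 100% = median nuclei count of all wells on the same plate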
[4] = target: Voltage-gated potassium channel subunit beta-2 (Rattus norvegicus) (UniProt P62483); test: inhibitors of rat Kvbeta2 reductase activity – biochemical, NADPH fluorescence, primary screen (AID 622;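 active means fluorescence slope higher than the sample average by over 3 SD, cut at about -0.22 in these data, passing the limit was not always enough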;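 further: slope of raw intensity against log time taken from 70 to 1610 s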); settings: recombinant KvBeta, 4-cyanobenzaldehyde reduction, at 10 µM, stronger effect = higher value
[5] = target: Voltage-gated potassium channel subunit beta-2 (Rattus norvegicus) (UniProt P62483); test: enhancers of rat Kvbeta2 NADPH turnover – biochemical, NADPH fluorescence, primary screen (AID 623;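 active means NADPH fluorescence slope more negative than the mean of all samples by about 3 SD, 99.7% confidence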;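 further: fluorescence intensity change per second fitted from 20 to 320 s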); settings: Recombinant KvBeta, NADPH fluorescence decrease slope, 10 min; at 10 µM; stronger effect = lower value
[6] = target: Alpha-2C adrenergic receptor (Homo sapiens) (UniProt P18825); test: compounds altering alpha2C-coupled GIRK flux – cell-based, HEK293 alpha2C/GIRK1/2, thallium flux, primary screen (AID 624;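 active means fluorescence slope after compound addition differing from the mean of all screened samples at 99.7% confidence, in either direction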;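 further: slope of fluorescence ratio to pre-addition baseline per second over 15 to 24 s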); settings: thallium flux BTC fluorescence, at 10 µM, actives lie on both sides
[7] = blockers of RIG-like receptor reporter activation – cell-based, Sendai virus stimulus, luciferase, 10K MLSCN set, TLR/RLR signaling modifier project, primary screen (AID 602276;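 active means inhibition at or above 50% at 10 µM; inactive means inhibition below 50%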;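 further: firefly luciferase from ISG56 promoter only with Renilla not read in this screen; 0% = Sendai virus plus DMSO and 100% = medium plus DMSO without virus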); settings: HEK293 RL24 IRF3 luciferase reporter, at 10 µM, stronger effect = higher value
[8] = TLR3 IRF3 reporter activation blockers – cell-based, poly I:C stimulus, luciferase, 10K MLSCN set, primary screen (AID 602277;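 active means inhibition of the reporter signal at or above 50%; inactive means inhibition below 50%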); settings: HEK293-TLR3 RL24 IRF3 luciferase reporter, at 10 µM, stronger effect = higher value

Chain of Voltage-gated potassium channel subunit beta-2 (Rattus norvegicus) (P62483 whole entry, looked up): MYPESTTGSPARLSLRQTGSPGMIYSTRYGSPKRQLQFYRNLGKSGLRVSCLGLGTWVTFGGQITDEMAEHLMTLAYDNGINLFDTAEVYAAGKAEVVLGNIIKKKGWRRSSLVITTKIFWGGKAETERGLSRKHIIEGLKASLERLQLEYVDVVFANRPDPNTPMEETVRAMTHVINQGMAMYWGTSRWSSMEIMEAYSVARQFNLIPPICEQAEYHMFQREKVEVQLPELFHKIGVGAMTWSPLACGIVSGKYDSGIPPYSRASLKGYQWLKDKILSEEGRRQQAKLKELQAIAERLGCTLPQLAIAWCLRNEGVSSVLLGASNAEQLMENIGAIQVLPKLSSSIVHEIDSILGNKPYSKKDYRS
Chain of Alpha-2C adrenergic receptor (Homo sapiens) (P18825 whole entry, looked up): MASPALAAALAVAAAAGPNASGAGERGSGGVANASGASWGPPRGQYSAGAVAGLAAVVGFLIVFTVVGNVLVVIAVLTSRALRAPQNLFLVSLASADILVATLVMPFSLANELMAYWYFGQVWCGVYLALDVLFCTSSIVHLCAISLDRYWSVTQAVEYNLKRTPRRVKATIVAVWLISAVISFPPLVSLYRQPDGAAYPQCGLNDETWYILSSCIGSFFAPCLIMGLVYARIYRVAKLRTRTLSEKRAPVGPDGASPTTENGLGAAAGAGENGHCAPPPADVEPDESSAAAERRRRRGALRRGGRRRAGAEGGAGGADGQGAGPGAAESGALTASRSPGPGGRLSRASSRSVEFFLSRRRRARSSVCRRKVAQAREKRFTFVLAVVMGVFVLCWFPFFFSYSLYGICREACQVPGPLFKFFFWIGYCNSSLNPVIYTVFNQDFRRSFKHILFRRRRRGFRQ

Row | SMILES | cell count [1] | inhibition [1] | inhibition of aggregation [2] | nuclei count [2] [%] | inhibition [3] | nuclei count [3] [%] | fluorescence slope [4] | NADPH fluorescence slope [5] | slope [6] | inhibition [7] | inhibition [8]
1 | COc1cccc(NC(=O)N[C@@H](Cc2ccccc2)C(=O)O)c1 | 565 | -9.8% (inactive) | -6.9% (inactive) | 103 | -37% (inactive) | 100 | -0.591 (inactive) | -3.6e-05 (inactive) | 0.00635 (inactive) | 6.12% (inactive) | 15.1% (inactive)
2 | O=C(Oc1cccc2cccnc12)c1cccc(-n2cnnn2)c1 | 461 | 2.7% (inactive) | -8.5% (inactive) | 105 | -16.1% (inactive) | 93.4 | -0.494 (inactive) | -3.7e-05 (inactive) | 0.00392 (inactive) | 15% (inactive) | 24.5% (inactive)
3 | Cc1nnc(SCc2ccccc2)n1N | 465 | 2.9% (inactive) | -11.7% (inactive) | 101 | -16.8% (inactive) | 119 | -0.494 (inactive) | -4.1e-05 (inactive) | 0.00525 (inactive) | 16.3% (inactive) | 16.6% (inactive)
4 | NC(=O)c1sc2nc3c(c(-c4ccco4)c2c1N)CCC3 | 365 | 5.8% (inactive) | 1.6% (inactive) | 87.8 | -32.2% (inactive) | 121 | -0.366 (inactive) | -6.5e-05 (inactive) | 0.00352 (inactive) | 16.4% (inactive) | -2.19% (inactive)
5 | Cc1nc(CNS(=O)(=O)c2cccc(F)c2)cs1 | 307 | 5% (inactive) | 14.1% (inactive) | 87.9 | -10.3% (inactive) | 92.4 | -0.506 (inactive) | -3.7e-05 (inactive) | 0.00673 (inactive) | 7.13% (inactive) | 20.4% (inactive)
6 | CC1CCc2nn(CC(=O)Nc3ccc(F)cc3F)cc2C1 (configuration not stated) | 644 | -2.3% (inactive) | -37.3% (inactive) | 41.3 | -2.5% (inactive) | 111 | -0.543 (inactive) | 1.3e-05 (inactive) | 0.00669 (inactive) | -5.03% (inactive) | 21.4% (inactive)
7 | COC(=O)CSc1nnc(-c2ccncc2)o1 | 366 | -6.8% (inactive) | -4.1% (inactive) | 94.2 | -16.8% (inactive) | 106 | -0.46 (inactive) | -4.6e-05 (inactive) | 0.00309 (inactive) | 6.97% (inactive) | 32.3% (inactive)
